Structures are written as SMILES. Results with a measured potency or affinity are listed apart. Results filed as inconclusive are left out. The source made the active and inactive calls.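 The calls were made as follows: active = fitted half-maximal concentration no higher than twice the top tested dose, in every repeat run; inconclusive = repeat runs disagree, poor fit, or flat partial inhibition; inactive = the rest.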

The assay concerns the target Endoplasmic reticulum aminopeptidase 1 (Homo sapiens) (UniProt Q9NZ08). Briefly: inhibition of human ERAP1 enzyme activity – biochemical, cherry-pick, set 2, plate reader, dose response (AID 743314).

Endoplasmic reticulum aminopeptidase 1 (Homo sapiens), sequence (Q9NZ08 whole entry, looked up): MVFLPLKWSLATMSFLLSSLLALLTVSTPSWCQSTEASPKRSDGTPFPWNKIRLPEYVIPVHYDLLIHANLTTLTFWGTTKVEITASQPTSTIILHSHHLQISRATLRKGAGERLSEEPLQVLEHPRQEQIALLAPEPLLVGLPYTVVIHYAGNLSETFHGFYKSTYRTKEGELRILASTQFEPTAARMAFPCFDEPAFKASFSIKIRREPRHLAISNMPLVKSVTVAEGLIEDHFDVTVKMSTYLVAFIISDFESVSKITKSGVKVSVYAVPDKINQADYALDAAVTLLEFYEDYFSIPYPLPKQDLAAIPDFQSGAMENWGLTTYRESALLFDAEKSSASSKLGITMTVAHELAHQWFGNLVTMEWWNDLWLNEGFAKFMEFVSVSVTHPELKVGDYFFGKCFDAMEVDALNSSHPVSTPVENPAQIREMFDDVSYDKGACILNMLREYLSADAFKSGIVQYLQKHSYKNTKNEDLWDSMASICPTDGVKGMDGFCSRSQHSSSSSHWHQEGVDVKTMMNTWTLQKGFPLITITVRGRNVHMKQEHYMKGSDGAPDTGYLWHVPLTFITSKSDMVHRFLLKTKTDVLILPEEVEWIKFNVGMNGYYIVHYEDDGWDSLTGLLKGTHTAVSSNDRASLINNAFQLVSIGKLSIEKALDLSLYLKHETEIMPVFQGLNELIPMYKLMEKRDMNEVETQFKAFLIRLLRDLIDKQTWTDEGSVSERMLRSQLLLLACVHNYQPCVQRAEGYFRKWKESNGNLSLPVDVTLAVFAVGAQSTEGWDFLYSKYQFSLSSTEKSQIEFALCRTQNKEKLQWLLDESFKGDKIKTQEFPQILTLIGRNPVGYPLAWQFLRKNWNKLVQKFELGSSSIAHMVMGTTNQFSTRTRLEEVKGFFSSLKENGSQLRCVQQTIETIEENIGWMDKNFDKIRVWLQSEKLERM

Regarding `Cc1cc(OCC(=O)NC(Cc2ccc(Cl)cc2)C(=O)O)c2c3c(c(=O)oc2c1)CCCC3` (configuration not stated), the compound was called inactive.

Regarding `Cc1cc(=O)oc2cc(OCC(=O)N3CCN(C(C)c4ccccc4)CC3)c(Cl)cc12` (configuration not stated), the call was inactive.

The values above are taken from PubChem BioAssay AID743314 (Broad Institute, 2014).
